Source: PubChem BioAssay (EPA / NIEHS)
The source made the active and inactive calls. Rule for the calls: active = hit-call score of the fitted dose curve at least 0.9, where 1 is the maximum; inactive = score below 0.9.

Read-out: Insulin Like Growth Factor 1 (IGF1), IGF1 (gene 3479)
Assay: LTEA_HepaRG_IGF1: Life Technologies and Expression Analysis (LTEA) Assay for Insulin Like Growth Factor 1 (IGF1) using HepaRG (AID 2283506)
Details: mRNA level, 48 h; actives raise or lower the signal
Method: LTEA_HepaRG is a cell based, multiplexed-readout assay that uses HepaRG, a human liver cell line, with measurements taken at 48 hours after chemical dosing on a 96-well plate.LTEA_HepaRG_IGF1 is one of 102 assay component(s) measured in the LTEA HepaRG cell culture assay. It is a marker of Cell proliferation, survival, death.Data from the assay component LTEA_HepaRG_IGF1 was analyzed into 1 endpoint. This assay endpoint, LTEA_HepaRG_IGF1, was analyzed with bidirectional fitting relative to DMSO as the negative control and baseline of activity. Using a type of inducible reporter, measures of mRNA induction for gain or loss-of-signal activity can be used to understand regulation of transcription factor activity. To generalize the intended target to other relatable targets, this assay endpoint is annotated to the growth factor intended target family, where the subfamily is insulin-like.
A total of 1060 chemcials from the ToxCast library were tested in eight-point concentration-response experiments. Cell culture and cytotoxicity assays were conducted at Thermo Fisher Scientific's Custom Services facility (Madison, WI). A single lot of human HepaRG cells (Thermo Fisher Scientific, Frederick, MD) was used for the cell culture experiments. 96-well format collagen type I coated plates of human HepaRG cells were prepared using established methods. Briefly, cryopreserved HepaRG cells were thawed, plated at a density of approximately 100,000 cells/well in HepaRG Thaw, Plate, and General Purpose media (HPRG770, Thermo Fisher Scientific), and incubated for 48 hours. 0.5% DMSO was selected as vehicle control to balance the requisite need of DMSO in HepaRG cultures to maintain differentiation (for example, baseline metabolism, proportions of hepatocytes vs. cholangiocytes), while enabling further hepatic receptor pathway activation (for example, PXR and CAR) in response to chemical exposure. 48 hours after plating, the culture medium was replaced with HepaRG Serum-Free Incudtion Media. Cells were exposed to each test chemical in duplicate and maintained in CO2 incubators for another 48 hours. Chemical plates were thawed to room temperature and 200x concentrations of treatment groups were prepared. 8-point conentration-reponse curves were made with the highest exposure at 100 uM, followed by half-log dilutions, all in 0.5% DMSO. Each test plate contained variouse controls, induction positive controls (1mM phenobarbital), cytotoxicity positive controls ([…] aflatoxin B1), vehicle controls (0.5% DMSO), and total lysis controls (0.5% DMSO). Cell morphology images were taken using an Essen IncuCyte FLR automated microscope, with six 96-well plates imaged in about 24 minutes. Images were captured and exported and JPEG files. Spent culture media was transfered to black-well plates for the LDH assay, and remaining media was sorted at -80 C for later use. Cells were treated with RLT buffer and frozen until shipped for gene expression analysis. Total RNA was isolated from the cell suspension in 75 uL of Buffer RLT (Qiagen, Germantown, MD 20874) by Quintiles/Expression Analysis (Durham, NC) using a custom isolation procedure. Total RNA from each plate well was transferred to a preamplification plate. Fluidigm's 96.96 Dynamic ArrayTM (Fluidigm, Amsterdam, the Netherlands) technology was used for gene expression analyses by quantitative reverse transcription polymerase chain reaction (qRT-PCR, performed by Quintiles/Expression Analysis, Durham, NC)89. Standard TaqManTM Assays (Applied Biosystems/ThermoFisher Scientific, Foster City, CA) were used to assess the expression of 93 genes selected based on their selectivity and sensitivity to important hepatic receptors known to be modulated by environmental chemicals; importance in human hepatocyte functionality; and hepatotoxicity. […]

Compound	outcome	AC50
CCCCCCCCCCCCCCCO	inactive	
CCNc1ccccc1	inactive	
On1ccccc1=S	inactive	
NC(=O)NO		14.3 µM (active)
C1N2CN3CN1CN(C2)C3	inactive	
Oc1ccc2c(c1)-c1ccccc1C2	inactive	
COC(=O)CC(=O)OC	inactive	
CCOC(=O)COc1ccc2c(c1)CC(NCC(O)c1cccc(Cl)c1)CC2 (stereo not given)	inactive	
O=P(OC(CCl)CCl)(OC(CCl)CCl)OC(CCl)CCl		50 µM (active)
CN(C)c1ccc(Cc2ccc(N(C)C)cc2)cc1		79.2 µM (active)
CCCN(C1CCN(C(=O)C2CCNCC2)CC1)[C@@H]1CCc2ccc(OC)cc2C1		50 µM (active)
CCc1cc(SCc2sc(-c3ccc(C(F)(F)F)cc3)nc2CN2CCN(c3ccc(OC)cc3)CC2)ccc1OCC(=O)O		73.8 µM (active)
CC(O)CN(CCN(CC(C)O)CC(C)O)CC(C)O (stereo not given)	inactive	
COC(=O)c1ccccc1O	inactive	
CCOc1cccc(-n2cc(C(=O)N3CCN(c4cc(C(=O)O)c5ccccc5c4)CC3)nc2-c2ccc(C)cc2)c1		26.6 µM (active)
Cc1[nH]cnc1C[C@H]1CCc2c(C)c3ccccc3n2C1=O		17.8 µM (active)
COc1ccc(/C=C/S(=O)(=O)NC(=O)c2ccc(C)cc2Cl)cc1	inactive	
COc1ccc(-n2nc(C(F)F)cc2-c2ccc(S(C)=O)cc2)cc1 (stereo not given)	inactive	
CCCCC(CC)COC(=O)c1ccc(C(=O)OCC(CC)CCCC)cc1 (stereo not given)	inactive	
O=C(CCCCCCCCc1cccnc1)N1CCC(C=C(c2ccccc2)c2ccccc2)CC1		16.5 µM (active)

Compound	outcome	AC50
CCC(C)(C)C(=O)O[C@H]1C[C@@H](C)C=C2C=C[C@H](C)[C@H](CC[C@@H]3C[C@@H](O)CC(=O)O3)[C@H]21	inactive	
Nc1ccc(Nc2ccccc2)cc1		50 µM (active)
O=C1OC(=O)C2C3C=CC(C3)C12 (stereo not given)	inactive	
CCOC(=O)c1ccc(C2CCC(NC[C@H](O)COc3ccc(O)c(NS(C)(=O)=O)c3)CC2)cc1 (stereo not given in full)	inactive	
O=C(NS(=O)(=O)/C=C/c1ccccc1)c1ccc(F)cc1Cl		8.33 µM (active)
CC(C)CCO	inactive	
CCCCCCc1ccc(O)cc1O	inactive	
CNCc1ccc(NC(=O)c2c[nH]c3c2C(=O)CCC3)cc1	inactive	
CC(C)=CCC/C(C)=C/CO	inactive	
Cc1ccc(C)c(O)c1	inactive	
CCOC(=O)CC(CC(=O)OCC)(OC(C)=O)C(=O)OCC	inactive	
CC(=O)OC[C@H]1O[C@@](COC(C)=O)(O[C@H]2O[C@H](COC(C)=O)[C@@H](OC(C)=O)[C@H](OC(C)=O)[C@H]2OC(C)=O)[C@@H](OC(C)=O)[C@@H]1OC(C)=O	inactive	
CC(C)(O)c1coc(S(=O)(=O)NC(=O)Nc2c3c(cc4c2CCC4)CCC3)c1	inactive	
Fc1ccccc1[C@@H](F)COC1CCC(Nc2ncnc3[nH]ncc23)CC1 (stereo not given in full)		50 µM (active)
CCn1nc(Cc2ccccc2)cc1C1CCN(C[C@H]2C[C@H](N(C)[C@@H](C(=O)O)C(C)C)C[C@@H]2c2cccc(F)c2)CC1		37.7 µM (active)
COCCOCCOCCOC	inactive	
C[C@](N)(Cc1ccc(O)c(O)c1)C(=O)O	inactive	
CC(C)CC(C)(O)C#CC(C)(O)CC(C)C (stereo not given)	inactive	
CC/C(=C\C(=N/O)C(N)=O)C(C)[N+](=O)[O-] (stereo not given)	inactive	
COc1ccc2sc(C(=O)Nc3nnn[nH]3)c(OC(C)C)c2c1	inactive	
